Data published in PubChem BioAssay (NCI).
About 83,000 compounds went through this panel and 20% of them were active in at least one assay; those are over-represented in the sample as a whole.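 Plates (96-well) were seeded with cells, treated with compound at one concentration, and incubated for 48 hours before percent growth was determined.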 A number with no mark means an inactive call. Calls of active or inactive are those of the source. How the source made its calls: active means growth percent below 10; inactive means the rest.

What was measured:
Assay in all cases: NCI-60 one-dose screen, 48 h (100 = growth as untreated, 0 = no growth, -100 = all killed)
Conditions in all cases: 10 µM unless noted
T-47D breast = system: T-47D breast
BT-549 breast = system: BT-549 breast
MDA-MB-435 melanoma = system: MDA-MB-435 melanoma
SW-620 colon = system: SW-620 colon
MCF7 breast = system: MCF7 breast
HCT-116 colon = system: HCT-116 colon
KM12 colon = system: KM12 colon
HCC-2998 colon = system: HCC-2998 colon

Row | Compound | growth (T-47D breast) | growth (BT-549 breast) | growth (MDA-MB-435 melanoma) | growth (SW-620 colon) | growth (MCF7 breast) | growth (HCT-116 colon) | growth (KM12 colon) | growth (HCC-2998 colon)
1 | OC(COc1cccc2ccccc12)CN1CCN(c2ccccc2)CC1 (centres undefined) | 86.2% | 95.3% | 88.2% | 102% | 96.4% | 86.9% | 95.3% | 
2 | OCCCCc1nccc2c1[nH]c1ccccc12 | 110% | 57.5% | 85.7% | 108% | 89% | 101% | 110% | 
3 | COc1ccc(-c2cc(-c3ccc(Nc4nc(Nc5ccccc5)nc(Nc5ccc(Cl)cc5)n4)cc3)nc(N)c2C#N)cc1 | -32% (active) | -50.6% (active) | -58.5% (active) | -45.6% (active) | -32.7% (active) | -88.5% (active) | -12.5% (active) | 
4 | COc1cc(C(=O)/C=C/c2c(C(F)(F)F)nc3ccccn23)cc(OC)c1OC | 8.03% (active) | 10.4% | -10.2% (active) | -29.6% (active) | -44.7% (active) |  | -82.7% (active) | -97.2% (active)
5 | COC1(CC[C@@H](C)COC2OC(CO)C(O)C(O)C2O)O[C@H]2C[C@H]3[C@@H]4CC=C5C[C@@H](OC6OC(CO)C(OC7OC(C)C(O)C(O)C7O)C(O)C6OC6OC(C)C(O)C(O)C6O)CC[C@]5(C)[C@H]4CC[C@]3(C)[C@H]2[C@@H]1C (some centres undefined) | -4.7% (active) | -84.2% (active) | -61.3% (active) | -96.4% (active) | -85.5% (active) | -86.1% (active) | -82.2% (active) | 
6 | COc1cccc(CCC2CCCN(c3cc(C)nc(N)n3)C2)c1 (centres undefined) | 45.9% | 39.1% | 0.575% (active) | 30.4% | 17.8% | 7.36% (active) | 20.5% | 39.4%
7 | Nc1c(-c2nc3ccccc3c(=O)[nH]2)nnn1-c1ccc(Cl)cc1 | 27.2% | 77.8% | 83.3% | 99.2% | 90% | 78.8% | 82.8% | 104%
8 | O=C(Oc1ccc[nH]c1=O)c1cc([N+](=O)[O-])cc([N+](=O)[O-])c1 | 109% | 75.6% | 121% | 107% | 96.2% | 103% | 116% | 
9 | CC(C)(C)N1CC(OC(N)=O)C1 | 93.3% | 94.4% | 96.5% | 104% | 102% | 99.4% | 108% | 
10 | Cc1ccc(Nc2ccc(Nc3ccc(C)cc3S(=O)(=O)O)c3c2C(=O)c2ccccc2C3=O)c(S(=O)(=O)O)c1 | 111% | 103% | 103% | 92% | 92.2% | 87% | 96.7% | 112%
11 | CC(C)(C)OC(=O)N1Cc2cc3ccccc3nc2C1CO (centres undefined) | 103% | 85% | 88.1% | 94.5% | 90.7% | 98.4% | 106% | 
12 | O[C@H]1CO[C@H]2[C@@H]1OC[C@@H]2Oc1ccc(Nc2nc(Nc3ccc(F)c(Cl)c3)ncc2F)cc1Cl | 110% | 105% | 93.1% | 98.2% | 88.3% | 105% | 108% | 101%
13 | O=[N+]([O-])c1ccc(-c2cc3c(Nc4ccc(Sc5nc6ccccc6s5)c(Cl)c4)ncnc3s2)cc1 | 37.1% | 87.6% | 30.8% | 49.5% | 16.2% |  | 35.1% | 49.7%
14 | O=c1[nH]c(=O)n(C2CC(O)C(CO)O2)cc1CO (centres undefined) | 87.7% | 82.1% | 99% | 96.6% | 65.4% | 91.4% | 103% | 
15 | COc1cc(/C=C/C(=O)c2ccc(Nc3nc(Nc4ccccc4)nc(Nc4ccc(Cl)cc4)n3)cc2)cc(OC)c1OC | 28.3% | 50.9% | 58.8% | 56.2% | 7.84% (active) | 0.251% (active) | 46.9% | 
16 | NC(=Nc1ccc(N)cc1)C(N)=Nc1ccc(N)cc1 | 104% | 64.3% | 104% | 99.2% | 90.4% | 95.9% | 108% | 
17 | Cn1ncc2c(Nc3ccc(Br)cc3)nc(Nc3ccc(Br)cc3)nc21 | 29.1% | 62.5% | 33.5% | 52.7% | 3.89% (active) | 37% | 37.1% | 
18 | COc1ccc(C2=NC(=O)NC2c2ccc(OC)cc2)cc1 (centres undefined) | 62.5% | 90.6% | 9.83% (active) | 38.7% | 29.3% | 47% | 41.1% | 
19 | Cc1[nH]c(-c2nc3ccccc3[nH]2)c(C)c1C(=O)N1CCc2sccc2C1 | 72.9% | 94.1% | 94.9% | 89% | 90.2% | 92.6% | 97.6% | 110%
20 | C[C@]12CCC(=O)C[C@H]1CC[C@@H]1[C@@H]2CC[C@@]2(C)[C@H]1CC[C@]2(O)C(=O)CO | 99.5% | 105% | 102% | 108% | 91.1% | 110% | 110% | 
21 | CC1=NN(c2cccc(Cl)c2)C(=O)/C1=C\c1cn(CC(O)CN2CCCCC2)c2ccccc12 (centres undefined) | 83.3% | 96.1% | 1.51% (active) | 7.47% (active) | 41.1% | 10.2% | 29.7% | 
22 | CC[C@]1(O)C[C@H]2CN(CCc3c([nH]c4ccccc34)[C@@](C(=O)OC)(c3cc4c(cc3OC)N(C=O)[C@H]3[C@@](O)(C(=O)OC)[C@H](OC(C)=O)[C@]5(CC)C=CCN6CC[C@]43[C@@H]65)C2)C1 | 54.8% | -24.2% (active) | -43.7% (active) | 15.5% | 2.44% (active) | -36.7% (active) | 5.78% (active) | 
23 | O=C1/C(=C/c2ccc([N+](=O)[O-])cc2)COc2ccc(O)c(O)c21 | -5.74% (active) | 24.3% | 0.103% (active) | -40.6% (active) | 8.42% (active) |  | -55.3% (active) | -77.8% (active)
24 | N#Cc1cnn2c(-c3ccc(Cl)cc3)nc(NCCc3ccccc3)nc12 | 50.9% | 100% | 101% | 98.1% | 79.7% |  | 88% | 106%
25 | CCNCCNc1cc(-c2ccc(F)cc2)c(C#N)c2nc3ccccc3n12 | 21.3% | 70.9% | -62.7% (active) | 10.8% | 35.4% |  | 66.4% | 53.5%
26 | CN=C1C=CC(=C(c2ccc(N(C)C)cc2)c2ccc(N(C)C)cc2)C=C1 | 3.04% (active) | -34.3% (active) | -51% (active) | 3.29% (active) |  | -7.21% (active) | -76.2% (active) | -31% (active)
27 | CCCCCCNCc1cc(C(C)(C)C)cc(CNCCCCCC)c1O | -41.6% (active) | -81% (active) | -82.8% (active) | -69.6% (active) |  | -90.8% (active) | -83% (active) | -85.2% (active)
28 | O=C1NC(=S)S/C1=C\N1N=C(c2ccc(Cl)cc2)CC1c1ccc(F)cc1 (centres undefined) | 72.2% | 100% | 97.2% | 92.1% | 71.9% |  | 87.4% | 100%
29 | CCCCCCCCCCCCCCCCCC1=NCCN1C(=O)OCCO | 57.3% | 113% | -21.2% (active) | -76.8% (active) | -45.6% (active) |  | 21.4% | 
30 | COc1ccc(/C(C)=C(\c2ccc(Cl)cc2)c2ccc(OCCN3CCCCC3)cc2)cc1F | 47.4% | 60.7% | 37% | 22.1% | 15% |  | 18.7% | 25.2%
